Records with an inconclusive call do not appear. Active and inactive are the calls of the source. Calls come from the whole dose curve; as a rule, active = well fitted inhibition curve with a large enough effect; inconclusive = small, poorly fitted or top-dose-only effect; inactive = flat fitted curve, though single readings scatter.
Test system: Zika virus NS2B-NS3 protease
Experiment: Primary screen GU AMC qHTS for Zika virus inhibitors (AID 1347154);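 note: 0% = no-inhibitor control and -100% = no-enzyme control; nearly all actives have a fitted effect of over 70% in size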
Details: Zika NS2B-NS3 unlinked protease, AMC fluorogenic substrate; series mostly up to 54.1 µM
In short: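 Unlinked Zika NS2B hydrophilic domain/NS3 protease domain noncovalent complex (25 nM final) in 10 mM Tris-HCl pH 8.0, 0.01% Tween 20, with AMC peptide substrate. Fluorescence (ex 340, em 450 nm) change over 15 min, room temperature; percent inhibition fitted to 4-parameter Hill equation.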

Potency, inactive:
C=C1/C(=C\C=C2\CCCC3(C)C2CCC3C(C)/C=C/C(O)C2CC2)CC(O)CC1O (stereo unspecified), C[C@]12CC[C@@H](O)C[C@@H]1CC[C@@H]1[C@@H]2CC[C@]2(C)C=CC[C@@H]12, CC(N)(C(=O)O)c1ccc(P(=O)(O)O)cc1 (stereo unspecified), CC(N)CCCP(=O)(O)O (stereo unspecified), CSCC[C@H](NC(=O)[C@H](Cc1ccccc1)NC[C@@H](NC[C@@H](N)CS)C(C)C)C(=O)O, C/C(O)=C1\C(=O)[C@@H]2[C@H]3c4c[nH]c5cccc(c45)C[C@H]3C(C)(C)N2C1=O, CC(=O)N[C@@H](CSC/C=C(\C)CC/C=C(\C)CC/C=C(\C)CCC=C(C)C)C(=O)O, NCCCCCc1cnc[nH]1, CC(C)OC(=O)c1cn(Cc2c(F)cccc2F)c2sc(-c3ccc(NC(=O)C(C)C)cc3)c(CN(C)Cc3ccccc3)c2c1=O, N[C@@H](C(=O)O)[C@@H](CC(=O)O)c1ccc(Cl)cc1, Cc1ccccc1N1CCN(S(=O)(=O)CC23CCC(CC2NC(=O)C(N)CCS(C)(=O)=O)C3(C)C)CC1 (stereo unspecified)

Activity change, negative = inhibition, inactive:
CCCCCCCCCCCCCCCCOC[C@H](COP(=O)([O-])OCC[N+](C)(C)C)OC(=O)NC 0.721% [at 6.83 µM], CCCCCCCCCCCCC(O)C(=O)O (stereo unspecified) 10.2% [at 6.83 µM], H-EQKQLQ-OH 7.08% [at 6.83 µM], CCCCC/C=C\CC1OC1CCCCCCCC(=O)O (stereo unspecified) 6.59% [at 0.59 µM], CCCCCCCC/C=C\CCCCCCCC(=O)OC[C@@H](O)COP(=O)(O)O 20.5% [at 6.83 µM]

From PubChem BioAssay (NCATS)
